Experimental data reported in PubChem BioAssay AID1159580 (chemical genetic matrix, 2015).
Among all 5,500 compounds or so, about 2,000 (36%) were called active. Another 18% or so got no clear call; they are omitted. Rule as the data show it: active = normalized growth mostly below about 0.91 (no sharp cut-off); inconclusive = no clear call, values can overlap the other calls; inactive = mostly above about 0.92. This is one part of the list.

Test: chemical genetic growth profiling, strain panel (AID 1159580);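 also: tested at 20 µM; growth read once vehicle control cultures reached saturation at 30 °C; 1 = growth at the plate median or of vehicle wells; lower values mean less growth of the strain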
Conditions: growth OD

Measured: normalized growth

CN1C(CC(=O)c2ccccc2)CCCC1CC(O)c1ccccc1 (configuration not stated)
inactive: S. cerevisiae deletion strains, locus YJR075W, strain HOC1, stronger effect = lower value 0.998 | S. cerevisiae deletion strains, locus YKL009W, strain mrt4, stronger effect = lower value 0.994 | S. cerevisiae deletion strains, locus YKL068W, stronger effect = lower value 0.994 | S. cerevisiae deletion strains, locus YKL085W, strain MDH1 (second series), stronger effect = lower value 0.989 | S. cerevisiae deletion strains, locus YKL085W, strain MDH1, stronger effect = lower value 0.989 | S. cerevisiae deletion strains, locus YKL160W, strain elf1, stronger effect = lower value 1 | S. cerevisiae deletion strains, locus YKL190W, strain CNB1, stronger effect = lower value 1.01 | S. cerevisiae deletion strains, locus YKR001C, strain vps1, stronger effect = lower value 1 | S. cerevisiae deletion strains, locus YKR026C, strain gcn3, stronger effect = lower value 0.977 | S. cerevisiae deletion strains, locus YKR091W, strain srl3, stronger effect = lower value 0.975 | S. cerevisiae deletion strains, locus YLL001W, strain dnm1, stronger effect = lower value 0.967 | S. cerevisiae deletion strains, locus YLL026W, stronger effect = lower value 0.98 | S. cerevisiae deletion strains, locus YLL041C, strain sdh2, stronger effect = lower value 0.982 | S. cerevisiae deletion strains, locus YLR027C, strain aat2, stronger effect = lower value 0.965 | S. cerevisiae deletion strains, locus YLR039C, strain RIC1, stronger effect = lower value 1.04 | S. cerevisiae deletion strains, locus YLR058C, strain SHM2, stronger effect = lower value 1.01 | S. cerevisiae deletion strains, locus YLR102C, strain apc9, stronger effect = lower value 0.983 | S. cerevisiae deletion strains, locus YLR113W, strain HOG1, stronger effect = lower value 0.984 | S. cerevisiae deletion strains, locus YLR221C, strain rsa3, stronger effect = lower value 0.99 | S. cerevisiae deletion strains, locus YLR258W, strain gsy2, stronger effect = lower value 0.983 | S. cerevisiae deletion strains, locus YLR262C, strain YPT6 (second series), stronger effect = lower value 0.909 | S. cerevisiae deletion strains, locus YLR262C, strain YPT6, stronger effect = lower value 1.06 | S. cerevisiae deletion strains, locus YLR268W, strain sec22, stronger effect = lower value 0.928 | S. cerevisiae deletion strains, locus YLR320W, strain mms22, stronger effect = lower value 0.979 | S. cerevisiae deletion strains, locus YLR330W, strain CHS5, stronger effect = lower value 1 | S. cerevisiae deletion strains, locus YLR342W, strain FKS1 (second series), stronger effect = lower value 1.03 | S. cerevisiae deletion strains, locus YLR342W, strain FKS1, stronger effect = lower value 0.966 | S. cerevisiae deletion strains, locus YLR357W, strain rsc2, stronger effect = lower value 0.967 | S. cerevisiae deletion strains, locus YLR370C, strain arc18, stronger effect = lower value 0.962 | S. cerevisiae deletion strains, locus YLR371W, strain rom2, stronger effect = lower value 0.984 | S. cerevisiae deletion strains, locus YLR384C, strain iki3, stronger effect = lower value 0.974 | S. cerevisiae deletion strains, locus YLR418C, strain cdc73, stronger effect = lower value 0.957 | S. cerevisiae deletion strains, locus YML016C, strain PPZ1, stronger effect = lower value 1.01 | S. cerevisiae deletion strains, locus YML032C, strain rad52, stronger effect = lower value 0.973 | S. cerevisiae deletion strains, locus YML120C, strain ndi1, stronger effect = lower value 0.977 | S. cerevisiae deletion strains, locus YML124C, strain tub3, stronger effect = lower value 0.988 | S. cerevisiae deletion strains, locus YMR058W, strain fet3, stronger effect = lower value 0.969 | S. cerevisiae deletion strains, locus YMR078C, strain ctf18, stronger effect = lower value 0.991 | S. cerevisiae deletion strains, locus YMR125W, strain sto1, stronger effect = lower value 0.951 | S. cerevisiae deletion strains, locus YMR129W, stronger effect = lower value 0.976 | S. cerevisiae deletion strains, locus YMR205C, strain PFK2, stronger effect = lower value 0.971 | S. cerevisiae deletion strains, locus YMR223W, strain ubp8, stronger effect = lower value 0.993 | S. cerevisiae deletion strains, locus YMR231W, strain pep5, stronger effect = lower value 0.987 | S. cerevisiae deletion strains, locus YMR263W, strain SAP30, stronger effect = lower value 1.01 | S. cerevisiae deletion strains, locus YMR307W, strain GAS1, stronger effect = lower value 1.08 | S. cerevisiae deletion strains, locus YNL067W, strain RPL9B, stronger effect = lower value 0.986 | S. cerevisiae deletion strains, locus YNL071W, strain lat1, stronger effect = lower value 0.975 | S. cerevisiae deletion strains, locus YNL128W, strain TEP1, stronger effect = lower value 1.01 | S. cerevisiae deletion strains, locus YNL153C, strain GIM3, stronger effect = lower value 0.988 | S. cerevisiae deletion strains, locus YNL183C, strain NPR1, stronger effect = lower value 0.924 | S. cerevisiae deletion strains, locus YNL209W, strain ssb2, stronger effect = lower value 0.981 | S. cerevisiae deletion strains, locus YNL233W, strain BNI4, stronger effect = lower value 0.994 | S. cerevisiae deletion strains, locus YNL248C, strain rpa49, stronger effect = lower value 1.01 | S. cerevisiae deletion strains, locus YNL250W, strain rad50, stronger effect = lower value 0.981 | S. cerevisiae deletion strains, locus YNL271C, strain bni1, stronger effect = lower value 0.984 | S. cerevisiae deletion strains, locus YNL298W, strain CLA4, stronger effect = lower value 0.98 | S. cerevisiae deletion strains, locus YNL307C, strain MCK1, stronger effect = lower value 0.992 | S. cerevisiae deletion strains, locus YNL322C, strain KRE1 (second series), stronger effect = lower value 0.985 | S. cerevisiae deletion strains, locus YNL322C, strain KRE1, stronger effect = lower value 1.01 | S. cerevisiae deletion strains, locus YNR049C, strain mso1, stronger effect = lower value 0.973 | S. cerevisiae deletion strains, locus YNR052C, strain pop2, stronger effect = lower value 0.99 | S. cerevisiae deletion strains, locus YOL006C, strain TOP1, stronger effect = lower value 0.939 | S. cerevisiae deletion strains, locus YOL012C, strain htz1 0.951 | S. cerevisiae deletion strains, locus YOL147C, strain pex11, stronger effect = lower value 0.991 | S. cerevisiae deletion strains, locus YOR001W, strain rrp6, stronger effect = lower value 0.997 | S. cerevisiae deletion strains, locus YOR061W, strain CKA2, stronger effect = lower value 1.02 | S. cerevisiae deletion strains, locus YOR069W, strain VPS5, stronger effect = lower value 1.01 | S. cerevisiae deletion strains, locus YOR070C, strain gyp1, stronger effect = lower value 0.971 | S. cerevisiae deletion strains, locus YOR080W, strain dia2, stronger effect = lower value 0.988 | S. cerevisiae deletion strains, locus YOR083W, strain WHI5, stronger effect = lower value 1.01 | S. cerevisiae deletion strains, locus YOR106W, strain vam3, stronger effect = lower value 1 | S. cerevisiae deletion strains, locus YOR136W, strain idh2, stronger effect = lower value 0.993 | S. cerevisiae deletion strains, locus YOR144C, strain elg1, stronger effect = lower value 0.993 | S. cerevisiae deletion strains, locus YOR184W, strain ser1, stronger effect = lower value 0.988 | S. cerevisiae deletion strains, locus YOR231W, strain MKK1, stronger effect = lower value 0.978 | S. cerevisiae deletion strains, locus YOR265W, strain rbl2, stronger effect = lower value 0.973 | S. cerevisiae deletion strains, locus YOR270C, strain vph1, stronger effect = lower value 0.917 | S. cerevisiae deletion strains, locus YOR290C, strain snf2, stronger effect = lower value 0.951 | S. cerevisiae deletion strains, locus YOR316C, strain cot1, stronger effect = lower value 0.99 | S. cerevisiae deletion strains, locus YPL051W, strain arl3, stronger effect = lower value 0.998 | S. cerevisiae deletion strains, locus YPL055C, strain LGE1, stronger effect = lower value 1.01 | S. cerevisiae deletion strains, locus YPL078C, strain atp4, stronger effect = lower value 0.991 | S. cerevisiae deletion strains, locus YPL106C, strain sse1, stronger effect = lower value 0.954 | S. cerevisiae deletion strains, locus YPL240C, strain hsp82, stronger effect = lower value 0.998 | S. cerevisiae deletion strains, locus YPL241C, strain CIN2, stronger effect = lower value 1.01 | S. cerevisiae deletion strains, locus YPL256C, strain CLN2, stronger effect = lower value 0.938 | S. cerevisiae deletion strains, locus YPR119W, strain clb2, stronger effect = lower value 0.992 | S. cerevisiae deletion strains, locus YPR141C, strain kar3, stronger effect = lower value 0.992 | S. cerevisiae deletion strains, locus YPR163C, strain tif3, stronger effect = lower value 0.981 | S. cerevisiae deletion strains, locus YPR167C, strain met16, stronger effect = lower value 0.997 | S. cerevisiae deletion strains, strain wtn01, stronger effect = lower value 0.954 | S. cerevisiae strains, strain wild type, stronger effect = lower value 1.01
